Measurements reported in PubChem BioAssay.
Inconclusive results are not listed. Calls of active or inactive are those of the source.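 How the source made its calls, unless noted: active means viability at or below 30% in both replicate assays; inconclusive means viability at or below 30% in just one of the two assays; inactive means the rest.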

Tests used:
[1] = reducers of endogenous Her2 protein level, primary screen, SKBR3 breast tumor cells, AlphaScreen, ATP viability (AID 461;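 active means Her2 level under about 52% in both replicate screens, with viability over 70% of control, limit read from the data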;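 on Her2 level: lower value means less Her2 protein in the cells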;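 on viability: percent of carrier control wells set as 100% viability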); conditions: 18-24 h, measured here: SKBR3 viability, ATP luminescence, at 10 µM
[2] = molecular target: Receptor tyrosine-protein kinase erbB-2 (Homo sapiens) (UniProt P04626); assay: as above; conditions: 18-24 h, at 10 µM, stronger effect = lower value
[3] = SK-BR-3 cell growth inhibitors, pilot screen, 24 h, human (AID 572;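 active means viability at or below 10% of carrier control in both of two separate runs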;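 further: compound exposure lasted between 18 and 24 h rather than exactly 24 h; 100% = carrier-treated control wells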); conditions: SK-BR-3 viability, CellTiter-Glo luminescence, at 10 µM, stronger effect = lower value
[4] = HUVEC growth inhibition – cell-based, human, primary screen (AID 575); conditions: HUVEC proliferation, CellTiter-Glo luminescence, 72 h; at 10 µM; stronger effect = lower value;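 further: 100% = median of untreated cell wells with 0.1% DMSO on each plate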
[5] = growth inhibitors of H69AR lung tumor, primary screen, human, duplicate replicates (AID 580;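 active means viability at or under a set limit in both replicates, limit being median viability minus 3 SD, cut at about 48% in these data, passing the limit was not always enough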;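 further: 100% = mean luminescence of untreated wells and 0% = no signal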); conditions: H69AR lung tumor cells viability, ATP luminescence, 72 h; at 10 µM; stronger effect = lower value
[6] = reversal of MRP1-mediated doxorubicin resistance, pilot screen, H69AR cells, doxorubicin co-treatment (AID 601;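 active means viability loss from added drug above about 55%, and viability with drug at most 40%, in both replicates, limit read from the data, passing the limit was not always enough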); conditions: CellTiter-Glo, 72 h, at 10 µM; for differential viability (reversal): stronger effect = higher value
[7] = 384-well plate pilot, post-Golgi transport modulator project, inhibition of yeast transport mutant growth (AID 636; in the data active means inhibition above about 31%); conditions: absorbance 615 nm, about 18 h, stronger effect = higher value
[8] = growth suppression of yeast trafficking mutant, preliminary HTS, modulators of trafficking downstream of Golgi apparatus project, 1536-format plate, OD 615 nm (AID 637; in the data active means inhibition above about 30%); conditions: yeast transport mutant growth, absorbance 615 nm, 18 h; stronger effect = higher value
[9] = OD615 S. cerevisiae growth inhibition, permissive medium, pilot counter-assay, permissive growth control for S. cerevisiae lifespan shortening project (AID 705;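 active means growth inhibition above 25% in both replicates, a cutoff set 3 SD above the mean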); conditions: OD615, 24 h, at 10 µM, stronger effect = higher value
[10] = Restrictive medium S. cerevisiae growth inhibition, OD615, pilot screen of yeast lifespan reduction project, restrictive growth control (AID 706;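 active means growth inhibition above a set limit, 3 SD over mean compound inhibition, in both replicates, cut at about 43% in these data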;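 further: modified DeaD lifespan yeast strain shifted to restrictive glucose medium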); conditions: OD615, 48 h, at 10 µM, stronger effect = higher value
[11] = growth suppression of beta-catenin knockout HCT116, pilot screen, human colon tumor cells (AID 823;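 active means cell viability at or below a set limit in both duplicate runs, the limit being the all-compound median minus 4 SD, cut at about 23% in these data, passing the limit was not always enough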;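 further: 0% = wells killed by 20 µM Hyamine and 100% = untreated DMSO cell wells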); conditions: CellTiter-Glo, 60 h, at 10 µM, stronger effect = lower value
[12] = growth suppression of PTEN-deleted HCT116, pilot screen, cell-based, HCT116 clonal line, CellTiter-Glo (AID 824;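 active means viability at or below 27.92% in each of two runs, the all-compound median minus 4 SD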;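 further: 0% = 20 µM Hyamine control and 100% = vehicle cell control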); conditions: 60 h, at 10 µM, stronger effect = lower value
[13] = inhibitors of the yeast RAM network, pilot screen, dse1pr::URA3 reporter, 5-FOA selection (AID 869;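 active means inhibition over a set limit, the all-compound mean plus 3 SD, in both replicate runs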;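 further: 0% = DMSO wells with no growth and 100% = 10 µM 1-NA-PP1 with full growth; RAM network block rescues cells from 5-FOA so hits raise OD615 growth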); conditions: S. cerevisiae dse1pr::URA3 5-FOA growth, OD615, 2 d; at 10 µM; stronger effect = higher value; strain carries analog-sensitive mutant Cbk1 kinase
[14] = RAM signaling pathway blockade in yeast – S. cerevisiae, Pdr1DBD-CYC8 efflux-inhibited sensitized strain, primary screen (AID 1298;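 active means RAM network inhibition above 8.4% in each of two replicates, 3 SD over the compound average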;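 further: 0% = DMSO untreated cells without growth and 100% = 10 µM 1-NA-PP1 full growth; higher means more yeast growth rescued from 5-FOA killing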); conditions: S. cerevisiae cbk1-as DSE1-URA3 strain, 5-FOA growth OD615, 2 d; at 50 µM; stronger effect = higher value
[15] = viability gain of MRP-1-high H69AR cells under doxorubicin, pilot screen, MRP-1 activator project, CellTiter-Glo, duplicate (AID 807;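 active means viability increase at or above a cutoff of the median across tested compounds plus 3 SD, cut at about 8.5% in these data, passing the limit was not always enough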;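 further: compound pretreatment 18-22 h then 72 h combined with doxorubicin; 0% = doxorubicin alone and 100% = vehicle without doxorubicin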); conditions: H69AR viability with doxorubicin, CellTiter-Glo luminescence; at 10 µM; stronger effect = higher value
[16] = H69AR cells + 2 uM doxorubicin, measured here: viability with 2 uM doxorubicin, stronger effect = lower value
[17] = H69AR cells, compound alone cytotoxicity

Chain of Receptor tyrosine-protein kinase erbB-2 (Homo sapiens) (P04626 whole entry, looked up): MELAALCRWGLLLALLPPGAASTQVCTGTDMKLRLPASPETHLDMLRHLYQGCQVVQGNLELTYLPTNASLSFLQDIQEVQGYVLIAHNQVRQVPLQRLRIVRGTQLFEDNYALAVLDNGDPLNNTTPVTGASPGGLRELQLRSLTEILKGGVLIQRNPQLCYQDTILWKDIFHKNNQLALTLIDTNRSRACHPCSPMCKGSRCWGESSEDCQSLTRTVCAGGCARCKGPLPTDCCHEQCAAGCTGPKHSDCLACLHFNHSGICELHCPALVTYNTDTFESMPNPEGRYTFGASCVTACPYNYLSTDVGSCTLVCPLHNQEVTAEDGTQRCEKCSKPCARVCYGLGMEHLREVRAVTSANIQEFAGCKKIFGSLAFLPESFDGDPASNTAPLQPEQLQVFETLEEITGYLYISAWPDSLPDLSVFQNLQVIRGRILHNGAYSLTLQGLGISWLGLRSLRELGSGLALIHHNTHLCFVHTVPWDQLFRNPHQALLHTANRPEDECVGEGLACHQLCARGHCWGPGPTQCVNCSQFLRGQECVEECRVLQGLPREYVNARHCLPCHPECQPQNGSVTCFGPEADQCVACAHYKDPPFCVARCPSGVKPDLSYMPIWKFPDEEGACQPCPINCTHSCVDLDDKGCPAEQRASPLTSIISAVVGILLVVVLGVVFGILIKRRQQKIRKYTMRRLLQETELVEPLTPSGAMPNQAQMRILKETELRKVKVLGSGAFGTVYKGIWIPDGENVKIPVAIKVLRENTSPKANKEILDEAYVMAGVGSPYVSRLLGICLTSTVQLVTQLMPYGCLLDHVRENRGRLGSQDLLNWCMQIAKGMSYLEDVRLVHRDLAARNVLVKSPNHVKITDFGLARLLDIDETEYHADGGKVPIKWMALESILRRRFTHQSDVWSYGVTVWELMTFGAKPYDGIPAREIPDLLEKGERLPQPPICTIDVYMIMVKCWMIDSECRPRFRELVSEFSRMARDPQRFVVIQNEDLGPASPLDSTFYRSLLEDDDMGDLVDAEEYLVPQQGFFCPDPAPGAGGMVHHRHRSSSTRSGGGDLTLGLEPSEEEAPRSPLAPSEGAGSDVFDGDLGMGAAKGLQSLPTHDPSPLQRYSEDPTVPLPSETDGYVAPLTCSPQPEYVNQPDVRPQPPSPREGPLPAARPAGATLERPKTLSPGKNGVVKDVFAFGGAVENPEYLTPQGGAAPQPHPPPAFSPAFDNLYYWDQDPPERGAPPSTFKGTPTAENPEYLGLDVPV

Structure (SMILES) | viability [1] [%] | Her2 level [2] | viability [3] | viability [4] | viability [5] | differential viability (reversal) ([6]; H69AR cells + 2 uM doxorubicin) | viability [6, 16] [%] | viability [6, 17] [%] | inhibition [7] | inhibition [8] | growth inhibition [9] | growth inhibition [10] | viability [11] | viability [12] | inhibition [13] | RAM network inhibition [14] | viability increase [15]
Cc1noc(/C=C/N(C)C)c1S(=O)(=O)N1CCCC(C(=O)NC2CCCCC2)C1 (stereo not drawn) | 99 | 99.5% (inactive) | 99% (inactive) | 75.7% (inactive) | 88.6% (inactive) | -16.5% (inactive) | 105 | 88.6 | -3.07% (inactive) | -3.5% (inactive) | 2.12% (inactive) | -9.03% (inactive) | 93% (inactive) | 88.4% (inactive) | 0.78% (inactive) | 5.71% (inactive) | 
C=CCn1c(COc2ccc(CC)cc2)nnc1SC/C(O)=C(\C#N)c1nc2ccccc2[nH]1 | 86.5 | 88% (inactive) | 86.5% (inactive) | 59.8% (inactive) | 106% (inactive) | -1.07% (inactive) | 107 | 106 | -0.92% (inactive) | -6% (inactive) | 1.15% (inactive) | 0.59% (inactive) | 92.6% (inactive) | 91.3% (inactive) | 2.46% (inactive) | 6.17% (inactive) | 
CCOc1ccc(-c2nnc(N(CC)C(=O)C3CCC3)s2)cc1 | 87.5 | 72% (inactive) | 87.5% (inactive) | 98.5% (inactive) | 83.7% (inactive) | 5.45% (inactive) | 78.3 | 83.7 | -4.21% (inactive) | -3.97% (inactive) | -4.38% (inactive) | 7.03% (inactive) |  | 84.6% (inactive) | 0.825% (inactive) | 0.26% (inactive) | -1.68% (inactive)
CCOC(=O)c1cc2c(=O)n3ccccc3nc2n(CC2CCCO2)c1=NC(C)=O (stereo not drawn) | 99 | 95.5% (inactive) | 99% (inactive) | 102% (inactive) | 81.1% (inactive) |  |  |  | -6.71% (inactive) | -2.22% (inactive) | -22.2% (inactive) | -17.4% (inactive) | 97.6% (inactive) | 93.8% (inactive) | 0.525% (inactive) | 3.93% (inactive) | 0.08% (inactive)
COC(=O)c1cn(NC(=O)c2cccnc2)c(=O)c2ccccc12 | 88 | 84% (inactive) | 88% (inactive) | 101% (inactive) | 103% (inactive) | 2.79% (inactive) | 100 | 103 | -7.26% (inactive) | 1.11% (inactive) | -2.23% (inactive) | 0.94% (inactive) | 101% (inactive) | 99% (inactive) | 0.92% (inactive) | 5.05% (inactive) | 
CCn1c2ccccc2c2cc(Nc3cc(C)nc4ncnn34)ccc21 | 93 | 49% (active) | 93% (inactive) | 18.1% (active) | 29.4% (active) | -28% (inactive) | 57.4 | 29.4 | -1.6% (inactive) | 0% (inactive) |  | 72.4% (active) |  | 12.2% (active) | -0.255% (inactive) | -1.23% (inactive) | -7.76% (inactive)
CN1C(=O)C(O)(CC(=O)c2ccccc2O)c2cc(Br)ccc21 (stereo not drawn) | 103 | 85.5% (inactive) | 103% (inactive) | 45.5% (inactive) | 27% (active) | -24.3% (inactive) | 51.3 | 27 | -4.53% (inactive) | 4% (inactive) | -2.37% (inactive) | 18% (inactive) |  |  | -0.67% (inactive) | -2.32% (inactive) | -6.06% (inactive)
CCOc1ccccc1C1CC(c2ccc(Br)cc2)Nc2nc(N)nn21 (stereo not drawn) | 91.5 | 102% (inactive) | 91.5% (inactive) | 63.3% (inactive) | 25.7% (active) | -45.9% (inactive) | 71.6 | 25.7 | -2.13% (inactive) | 0.16% (inactive) | 9.24% (inactive) |  | 69.3% (inactive) | 73.2% (inactive) | 2.62% (inactive) | 4.4% (inactive) | -2.25% (inactive)
CCOC(=O)c1cc2c(=O)n3ccccc3nc2n(CCCOC)c1=NC(=O)C(C)(C)C | 91 | 92% (inactive) | 91% (inactive) | 105% (inactive) | 83.7% (inactive) | 23.1% (inactive) | 60.6 | 83.7 | -7.4% (inactive) | -3.17% (inactive) | -11% (inactive) | 7.96% (inactive) |  | 91.4% (inactive) | 2.98% (inactive) | 2.11% (inactive) | -2.09% (inactive)
COc1ccc(Nc2ncnc3c2cnn3-c2ccccc2)cc1OC | 82.5 | 91% (inactive) | 82.5% (inactive) | 59.4% (inactive) |  | -31% (inactive) | 73.7 | 42.7 | 0.27% (inactive) | -9.33% (inactive) | -4.18% (inactive) | -24.4% (inactive) | 107% (inactive) | 97.7% (inactive) | 0.635% (inactive) | 5.61% (inactive) | -0.97% (inactive)
Oc1cccc(C=NCc2ccccc2)c1O | 78 | 82.5% (inactive) | 78% (inactive) | 67.3% (inactive) |  | -26% (inactive) | 77 | 51 | -0.39% (inactive) | -0.5% (inactive) | 83.7% (active) | 97.5% (active) | 71% (inactive) | 72.2% (inactive) | -0.21% (inactive) | -1.18% (inactive) | -3.97% (inactive)
COc1ccc(-c2nnc3sc(C(C)N4C(=O)c5ccccc5C4=O)nn23)cc1 (stereo not drawn) | 84 | 111% (inactive) | 84% (inactive) | 96.8% (inactive) | 90.9% (inactive) | -9.99% (inactive) | 101 | 90.9 | 2.13% (inactive) | -2.67% (inactive) |  | 53.1% (active) | 101% (inactive) | 96.5% (inactive) | 1.46% (inactive) | -1.51% (inactive) | -2.35% (inactive)
CC(C)CCSc1nc2c(c(=O)[nH]c(=O)n2C)n1CCCc1ccccc1 | 87.5 | 71% (inactive) | 87.5% (inactive) | 46.7% (inactive) |  | -8.95% (inactive) | 58.9 | 50 | -3.73% (inactive) | 4.17% (inactive) | -11.8% (inactive) | -9.37% (inactive) | 68.8% (inactive) | 59.1% (inactive) | 3.84% (inactive) | 9.02% (inactive) | -4.55% (inactive)
Cn1c(SCC(=O)c2cc3ccccc3o2)nnc1-c1ccccc1 | 96.5 | 97.5% (inactive) | 96.5% (inactive) | 105% (inactive) | 84.3% (inactive) | 3.21% (inactive) | 81.1 | 84.3 | -6% (inactive) | 13.3% (inactive) | 10.3% (inactive) |  | 97.9% (inactive) | 96.8% (inactive) | 1.88% (inactive) | 6.5% (inactive) | -3.83% (inactive)
N#CC1=C(N)Oc2cc(O)ccc2C1C1CCCCC1 (stereo not drawn) | 121 | 89.5% (inactive) | 121% (inactive) | 47.4% (inactive) | 12.2% (active) | -51.2% (inactive) | 63.4 | 12.2 | -1.17% (inactive) | 4.17% (inactive) | -0.885% (inactive) | -9.19% (inactive) |  |  | 0.455% (inactive) | 3.93% (inactive) | -5.63% (inactive)
CC1CCN(Cc2ccc(NC(=O)C3CCN(c4nnc(-n5cccc5)s4)CC3)cc2)CC1 | 86.5 | 90.5% (inactive) | 86.5% (inactive) | 4.64% (active) | 78.5% (inactive) | -1.01% (inactive) | 79.5 | 78.5 | -4.27% (inactive) | 1.33% (inactive) | 3.76% (inactive) | 2.38% (inactive) |  |  | 0.695% (inactive) | 4.34% (inactive) | -2.95% (inactive)
O=C(CCS(=O)(=O)c1cccc2nsnc12)NCc1ccccc1 | 93.5 | 116% (inactive) | 93.5% (inactive) | 91.2% (inactive) | 106% (inactive) | 17.4% (inactive) | 88.9 | 106 | -3.01% (inactive) | -4.6% (inactive) | -12.7% (inactive) | -4.2% (inactive) |  | 105% (inactive) | 1.31% (inactive) | 1.65% (inactive) | -2.9% (inactive)
OC1(c2cccc(C(F)(F)F)c2)CCN(c2ccc(-c3ccccc3)nn2)CC1 | 71.5 | 78.5% (inactive) | 71.5% (inactive) | 86.4% (inactive) |  | -2.92% (inactive) | 61.9 | 59 | 0.27% (inactive) | 0.98% (inactive) | -3.31% (inactive) | -9.3% (inactive) | 10.7% (active) | 46.8% (inactive) | 1.11% (inactive) | 5.46% (inactive) | -8.34% (inactive)
COc1ccc(-n2ncc3c(N4CCN(c5cccc(C)c5C)CC4)ncnc32)cc1 | 88 | 79% (inactive) | 88% (inactive) | 11.3% (active) | 27.1% (active) | 5.39% (inactive) | 21.7 | 27.1 | -2.4% (inactive) | -2.17% (inactive) | -5% (inactive) | -6.91% (inactive) |  |  | 1.51% (inactive) | 7.15% (inactive) | -7.5% (inactive)
CCn1c(NC(=O)c2cccc(Cn3cc(Cl)cn3)c2)nc2ccccc21 | 93.5 | 75% (inactive) | 93.5% (inactive) | 69% (inactive) |  | -8.54% (inactive) | 65.1 | 56.5 | -0.53% (inactive) | 0.16% (inactive) | -10.1% (inactive) | 7.82% (inactive) | 40.3% (inactive) | 40.1% (inactive) | 0.95% (inactive) | 4.07% (inactive) | -0.12% (inactive)
CCN(CC)c1ccc2cc(-c3nc4ccccc4[nH]3)c(=O)oc2c1 | 88 | 101% (inactive) | 88% (inactive) | 20.9% (active) | 3.43% (active) | -0.345% (inactive) | 3.78 | 3.43 | 0.13% (inactive) | -6.39% (inactive) | -3.73% (inactive) | -16.3% (inactive) |  |  | -1.12% (inactive) | 0.92% (inactive) | -7.61% (inactive)
